Reference: the antibiotic and cytotoxicity screens of Wong et al. (2023)
The whole screen tested about 39,000 compounds, of which about 3,300 (8.5%) were called active. The entries come from a sample that favours actives as a whole.

The compounds below were run on HepG2 (assay: cytotoxicity call (relative viability < 0.9)). Details: 10 µM.
`C[C@H](NC(=O)N(C)C[C@@H]1OCc2ccccc2-c2c(n(C)c3ccccc23)C(=O)N([C@@H](C)CO)C[C@H]1C)c1ccccc1` was tested, and the cytotoxicity call was “inactive”. With `CC1(C)OC(=O)N(CCCC(=O)O)[C@@]1(C)O` the cytotoxicity call was “inactive”. For `C[C@@H]1CN([C@@H](C)CO)C(=O)c2cc(NS(=O)(=O)c3ccccc3)ccc2O[C@@H]1CN(C)S(C)(=O)=O`, the cytotoxicity call was “inactive”. `C[C@H](CO)N1C[C@H](C)[C@@H](CN(C)Cc2ccc(Oc3ccccc3)cc2)Oc2ccc(NC(=O)NC3CCCCC3)cc2C1=O` was tested, and the cytotoxicity call was “active”. For `CC(=O)O.Cc1c(-c2ccc(O)cc2)n(Cc2ccc(OCCN3CCCCCC3)cc2)c2ccc(O)cc12`, the cytotoxicity call was “active”. With `O=C(CCCCCNC(=O)OCc1ccc(CO[C@H]2C[C@@H](c3ccccc3)C=C(C(=O)N3CCN(Cc4ccccc4)CC3)O2)cc1)NO` the cytotoxicity call was “inactive”. For `CC(C)[C@H]1CC[C@@H](C)C[C@@H]1NC(=O)c1cccc2ccccc12`, the cytotoxicity call was “inactive”. For `CN(CCCCCCCCCCN(C)C(=O)Oc1cccc([N+](C)(C)C)c1)C(=O)Oc1cccc([N+](C)(C)C)c1`, the cytotoxicity call was “inactive”. With `Cc1ccc(S(=O)(=O)N(C)C[C@@H]2Oc3c(NC(=O)c4cnccn4)cccc3C(=O)N([C@@H](C)CO)C[C@@H]2C)cc1` the cytotoxicity call was “inactive”. With `CCNC(=O)C[C@@H]1CC[C@H](NC(=O)C2CCOCC2)[C@H](CO)O1` the cytotoxicity call was “inactive”. `C[C@H](CO)N1C[C@H](C)[C@@H](CN(C)C(=O)Nc2cccc3ccccc23)OCCCC[C@H](C)Oc2ccc(NC(=O)CCC(F)(F)F)cc2C1=O` was tested, and the cytotoxicity call was “active”. For `COc1ccc(O)cc1`, the cytotoxicity call was “inactive”. For `O=C(C[C@@H]1CC[C@@H]2[C@H](COC[C@@H](O)CN2Cc2cc(F)ccc2F)O1)N[C@H]1CCN(Cc2ccccc2)C1`, the cytotoxicity call was “inactive”. With `Cn1c(=O)c2c(ncn2C[C@@H](O)CO)n(C)c1=O` the cytotoxicity call was “inactive”. `COc1ccc(C#Cc2cnc3c(c2)C(=O)N([C@@H](C)CO)C[C@H](C)[C@@H](CN(C)C(=O)CN(C)C)O3)cc1` was tested, and the cytotoxicity call was “inactive”. In the case of `NCc1nc(-c2ccccc2)no1`, the cytotoxicity call is reported as “inactive”. With `C[C@@H]1CCCCO[C@@H](CN(C)S(=O)(=O)c2ccc(F)cc2)[C@H](C)CN([C@@H](C)CO)C(=O)c2cc(NC(=O)C3CCCCC3)ccc2O1` the cytotoxicity call was “inactive”. With `CC(C)[Si](C#CCCc1ccccc1)(O[C@H](c1ccccc1)c1cn(Cc2ccccc2)nn1)C(C)C` the cytotoxicity call was “inactive”. `C[C@@H]1CN([C@@H](C)CO)C(=O)c2cccc(NC(=O)C3CCCCC3)c2O[C@H]1CN(C)Cc1ccc(Cl)c(Cl)c1` was tested, and the cytotoxicity call was “inactive”. In the case of `COc1ccc(S(=O)(=O)Nc2cccc3c2O[C@H](CN(C)S(=O)(=O)c2ccc(OC)cc2)[C@H](C)CN([C@H](C)CO)C3=O)cc1`, the cytotoxicity call is reported as “inactive”. With `OC[C@@H]1O[C@H](O)[C@H](O)[C@H](O[C@@H]2O[C@H](CO)[C@H](O)[C@H](O[C@@H]3O[C@H](CO)[C@@H](O)[C@H](O)[C@@H]3O)[C@H]2O)[C@H]1O` the cytotoxicity call was “inactive”. With `COc1ccc(S(=O)(=O)N(C)C[C@@H]2OCCCC[C@H](C)Oc3ccc(NC(=O)Nc4c(C)noc4C)cc3C(=O)N([C@H](C)CO)C[C@@H]2C)cc1` the cytotoxicity call was “inactive”. In the case of `O=C(C[C@@H]1CC[C@@H]2[C@H](COC[C@H](O)CN2C(=O)c2ccccn2)O1)NC1CCC1`, the cytotoxicity call is reported as “inactive”. With `COc1ccc(NC(=O)N(C)C[C@H]2OCCCC[C@H](C)Oc3ccc(NS(=O)(=O)c4c(C)noc4C)cc3C(=O)N([C@@H](C)CO)C[C@@H]2C)cc1` the cytotoxicity call was “inactive”. `O=c1[nH][nH]c(=O)c(Cl)c1Cl` was tested, and the cytotoxicity call was “inactive”. For `Cc1noc(C)c1S(=O)(=O)N(C)C[C@@H]1Oc2ccc(NC(=O)Nc3ccccc3)cc2CC(=O)N([C@@H](C)CO)C[C@H]1C`, the cytotoxicity call was “inactive”. `C[C@H](CO)N1C[C@H](C)[C@@H](CN(C)CC2CCOCC2)Oc2cc(-c3cccnc3)ccc2S1(=O)=O` was tested, and the cytotoxicity call was “inactive”. For `COc1ccc(S(=O)(=O)Nc2ccc3c(c2)C(=O)N([C@H](C)CO)C[C@@H](C)[C@H](CN(C)C(=O)NC2CCCCC2)OCCCC[C@H](C)O3)cc1`, the cytotoxicity call was “inactive”. With `CCCN(C)C[C@@H]1OCCCC[C@H](C)Oc2ccc(NC(=O)Nc3ccc(F)cc3)cc2C(=O)N([C@H](C)CO)C[C@@H]1C` the cytotoxicity call was “inactive”. For `CC(C)N1C[C@H](C)[C@@H](CN(C)Cc2ccc(Oc3ccccc3)cc2)Oc2c(NC(=O)c3ccccc3)cccc2C1=O`, the cytotoxicity call was “active”. In the case of `CCOC(=O)c1nnn(-c2nonc2N)c1CN1CCSCC1`, the cytotoxicity call is reported as “inactive”. For `C[C@@H]1CN([C@H](C)CO)C(=O)c2cc(NC(=O)Nc3ccc(C(F)(F)F)cc3)ccc2O[C@@H]1CN(C)Cc1ccc(C(=O)Nc2ccccc2N)cc1`, the cytotoxicity call was “active”. For `CCCCC(CC)COC(=O)C=Cc1ccc(OC)cc1` (stereo unspecified), the cytotoxicity call was “inactive”. In the case of `COc1ccc(S(=O)(=O)Nc2ccc3c(c2)C(=O)N([C@H](C)CO)C[C@H](C)[C@H](CN(C)Cc2ccc(Oc4ccccc4)cc2)O3)cc1`, the cytotoxicity call is reported as “inactive”. For `O=C(C[C@H]1CC[C@H]2[C@@H](COC[C@H](O)CN2S(=O)(=O)c2ccc(F)cc2)O1)N[C@@H]1CCN(Cc2ccccc2)C1`, the cytotoxicity call was “inactive”. `C[C@@H]1CN([C@@H](C)CO)C(=O)Cc2cc(NC(=O)Nc3ccccc3)ccc2O[C@@H]1CN(C)Cc1ccc(C(F)(F)F)cc1` was tested, and the cytotoxicity call was “active”. With `C[C@@H]1CCCCO[C@@H](CN(C)Cc2ccncc2)[C@H](C)CN([C@@H](C)CO)C(=O)c2cc(NC(=O)Nc3ccc(C(F)(F)F)cc3)ccc2O1` the cytotoxicity call was “inactive”. With `COc1ccc(S(=O)(=O)Nc2ccc3c(c2)C(=O)N([C@@H](C)CO)C[C@H](C)[C@H](CN(C)Cc2ccc(Cl)c(Cl)c2)OCCCC[C@@H](C)O3)cc1` the cytotoxicity call was “active”. With `Cc1ccc(S(=O)(=O)N(C)C[C@@H]2Oc3c(NC(=O)Nc4ccc(C(F)(F)F)cc4)cccc3C(=O)N([C@@H](C)CO)C[C@H]2C)cc1` the cytotoxicity call was “inactive”. `C[C@H]1CN([C@@H](C)CO)C(=O)c2cc(NC(=O)Nc3ccc4c(c3)OCO4)ccc2O[C@H]1CN(C)Cc1ccc(Cl)c(Cl)c1` was tested, and the cytotoxicity call was “inactive”. For `COc1cc(C=CC(=O)N2CCCCCCC2)cc(OC)c1OC`, the cytotoxicity call was “inactive”.
